Sampled rows, rich in hits. Any-hit rate of the full collection: about 2.3%.
Nrf2 ARE act = qHTS of Nrf2 Activators; Potency, µM (titrated, usually from 46.1 µM), actives largely listed as activators; AREc32 ARE-luciferase reporter (MCF7-derived line), luminescence, 24 h; actives 0.31% (n = 410,000); AID 624171, 2012; note: nearly all actives have a fitted effect of over 65% in size
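ARE-driven firefly luciferase activity in AREc32 cells measured after a 24 hr compound exposure at 37 deg C, using Steady-Glo reagent and a 30 min room-temperature hold.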
A549 viability = Nrf2 qHTS screen for inhibitors: counterscreen for cytotoxicity. A549 ARE-Fluc cells, CellTiter-Fluor viability, 18-24 h. Potency, µM (top dose mostly 46 µM), most hits filed as inhibitors. actives 0.16% (n = 390,000). AID 504648, 2011
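A549 ARE-Fluc cells in 5% FBS OPTI-MEM, 5000 cells/well, rested 2 h then exposed to compounds in concentration-response for 18-24 h at 37 °C. Viability by CellTiter-Fluor fluorescence (Ex 405/Em 525) after 30 min; luciferase luminescence (BugLite, 15 min, RT) read afterwards.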
Rango complex inh = qHTS Assay for Inhibitors of Rango (Ran-regulated importin-beta cargo) - Importin beta complex formation; Importin subunit beta-1 (Homo sapiens), Q14974; Rango CFP/YFP FRET sensor + importin beta, 45 min; Potency, µM (doses to about 92.2 µM); actives 0.031% (n = 340,000); calls by dose curve; note: nearly all actives have a fitted effect of over 15% in size
Target sequence (Q14974 whole entry, looked up): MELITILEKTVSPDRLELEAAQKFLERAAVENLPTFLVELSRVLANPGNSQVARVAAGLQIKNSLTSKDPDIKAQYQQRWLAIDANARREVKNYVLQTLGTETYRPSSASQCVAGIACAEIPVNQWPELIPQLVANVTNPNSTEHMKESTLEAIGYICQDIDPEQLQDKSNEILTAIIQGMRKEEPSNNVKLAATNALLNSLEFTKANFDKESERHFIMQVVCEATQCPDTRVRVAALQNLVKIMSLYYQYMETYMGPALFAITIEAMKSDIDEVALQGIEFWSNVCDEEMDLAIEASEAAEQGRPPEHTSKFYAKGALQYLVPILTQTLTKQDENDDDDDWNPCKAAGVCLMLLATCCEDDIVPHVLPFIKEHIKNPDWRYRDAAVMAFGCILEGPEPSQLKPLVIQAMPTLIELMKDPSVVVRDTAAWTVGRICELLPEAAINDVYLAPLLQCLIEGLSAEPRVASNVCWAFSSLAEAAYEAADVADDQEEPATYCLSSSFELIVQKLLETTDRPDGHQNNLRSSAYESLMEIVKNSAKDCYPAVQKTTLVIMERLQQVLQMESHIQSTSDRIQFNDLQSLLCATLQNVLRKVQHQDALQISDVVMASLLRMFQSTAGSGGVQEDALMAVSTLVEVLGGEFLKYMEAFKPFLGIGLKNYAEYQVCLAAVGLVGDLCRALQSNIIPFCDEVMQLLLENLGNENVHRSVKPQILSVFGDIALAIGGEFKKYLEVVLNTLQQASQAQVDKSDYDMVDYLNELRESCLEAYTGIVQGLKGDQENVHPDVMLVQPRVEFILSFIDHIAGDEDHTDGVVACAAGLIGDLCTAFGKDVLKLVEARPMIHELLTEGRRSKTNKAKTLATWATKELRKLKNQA
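FRET biosensor Rango (snurportin 1 IBB between N-terminal EYFP and C-terminal Cerulean), 50 nM in PBS/1 mM DTT/0.02% Tween-20/0.1% BSA, preincubated 5 min RT with compound; 0.125 microM importin beta added, 45 min RT, CFP/YFP FRET ratio read.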
Nrf2 inh = Nrf2 qHTS screen for inhibitors; A549 ARE-Fluc reporter, luciferase luminescence, 18-24 h; Potency, µM (top dose mostly 46 µM), usual class: inhibitors; actives 2.1% (n = 360,000); note: nearly all actives have a fitted effect of over 60% in size
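A549 ARE_Fluc cells, 5000/well, 5% FBS OPTI-MEM; compounds in dose-response, 18-24 h at 37 °C/5% CO2; CellTiter-Fluor viability read (Ex 405/Em 525), then BugLite luciferase luminescence = Nrf2 activity.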
Rango dissoc inh = qHTS Assay for Inhibitors of RanGTP induced Rango (Ran-regulated importin-beta cargo) - Importin beta complex dissociation | AID 540253, 2011 | actives 0.071% (n = 340,000) | Potency, µM (series often up to 46.1 µM) | Biochemical FRET Rango-importin beta, RanGTP-induced dissociation; calls by dose curve; note: nearly all actives have a fitted effect of over 45% in size
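Quantitative HTS using a FRET biosensor: 0.1 uM Rango, 0.25 uM importin beta, 0.6 uM Ran, 2 mM GTP, 0.2 uM RCC1 final, PBS with DTT, Tween-20 and BSA. Post-read taken 45 min after Ran addition.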
Of the large screens only hits and unclear results are named; the others gave an inactive call. Unless noted, calls come from the whole dose curve; as a rule, active = well fitted curve in the direction sought with a large enough effect; inconclusive = small, poorly fitted or top-dose-only effect, or another doubt; inactive = no such curve, though single readings can be large; an effect the other way counts as inactive or inconclusive.

COC(=O)c1ccc(COC(=O)c2ccc(SC)cc2OC)cc1	none
O=C(Cc1ccccc1)N1CCN(c2ccc([N+](=O)[O-])cc2)CC1	Nrf2 inh 26µM
O=C(C1CCN(S(=O)(=O)c2ccc(-n3cnnn3)cc2)CC1)N1CCCCC1	Nrf2 inh 13µM
O=C(O)c1cccc(CSc2nnc(-c3ccc(Cl)cc3)o2)c1	Nrf2 inh 9.2µM
S=C(Nc1ccccc1)N1CCC(Cc2ccccc2)CC1	Nrf2 inh 16.4µM
CN(Cc1ccc(Cl)c(Cl)c1)C(=O)C1=CC=CN2CCS(=O)(=O)N=C12	Nrf2 inh 8.2µM
Cc1ccc(NS(=O)(=O)c2ccc3c(c2)N(C)C(=O)CO3)cc1C	Nrf2 inh inconclusive (no result: Nrf2 ARE act, Rango complex inh, Rango dissoc inh)
C[C@H](CO)N1C[C@H](C)[C@@H](CN(C)S(=O)(=O)c2ccc(F)cc2)Oc2c(NC(=O)Nc3ccc(C(F)(F)F)cc3)cccc2C1=O	Nrf2 inh 18µM
O=C(COc1ccc(Cl)cc1Cl)Nc1ccc(CN2CCOCC2)cc1	Nrf2 inh inconclusive
CCc1cc(=O)oc2cc(OC(C)=O)cc(OC(C)=O)c12	Rango complex inh inconclusive, Rango dissoc inh 11.6µM
Oc1c(CN2CCCCC2)cc(COCc2ccccc2)c2cccnc12	A549 viability inconclusive, Nrf2 inh inconclusive
Cn1nc(-c2ccc(C(=O)Nc3cccc(Cl)c3)cc2)c2ccccc2c1=O	Nrf2 inh 6.5µM
Cc1c(Cl)cccc1NS(=O)(=O)c1cc2c(cc1F)NC(=O)CC2	Nrf2 inh inconclusive (no result: Nrf2 ARE act, Rango complex inh, Rango dissoc inh)
COc1cc(/C=C2\SC(=O)N(c3cccc(Cl)c3)C2=O)cc([N+](=O)[O-])c1O	A549 viability 13µM, Rango complex inh inconclusive, Nrf2 inh inconclusive
CC(C)C(=O)NC(Nc1cccc2cccnc12)C(Cl)(Cl)Cl (centres undefined)	none
Cc1cc2c(s1)c1cnn(Cc3ccccc3C)c(=O)c1n2C	none (no result: Nrf2 ARE act, Rango complex inh, Rango dissoc inh)
Cc1nn2c3c(cnc2c1-c1ccccc1)C(=O)CC(c1ccccc1)C3 (centres undefined)	Nrf2 inh inconclusive
O=C(Nc1cccc2ncccc12)c1ccccc1Cl	none
Nc1ccccc1OC1=NS(=O)(=O)c2ccccc21	none (no result: Nrf2 ARE act, Rango complex inh, Rango dissoc inh)
COc1ccc(NC(=O)CC2C(=O)N(C)C(=S)N2CCc2ccc(F)cc2)cc1 (centres undefined)	A549 viability inconclusive, Nrf2 inh 23µM
COc1c(C)oc2cc(O)ccc2c1=O	none
Cc1sc(-n2c(C)cc(/C=N/n3cnnc3)c2C)c(C#N)c1C	Nrf2 inh 14.6µM
CNC(=O)C1CCC(Cn2c(=O)c3sccc3n(Cc3cc(C)ccc3C)c2=O)CC1 (centres undefined)	Nrf2 inh inconclusive (no result: Rango complex inh, Rango dissoc inh)
Cc1nn(C)c(C)c1CN(C)S(=O)(=O)c1ccc(F)cc1	Nrf2 inh inconclusive
O=C(c1ccc(Cn2cc(Cl)c([N+](=O)[O-])n2)cc1)N1CCN(Cc2ccccc2)CC1	Nrf2 inh 21µM
CCCCOc1ccc(C(=O)Nc2ccncc2)cc1	Nrf2 inh 9.2µM
c1ccc(P(c2ccccc2)c2cnc3ccccn23)cc1	none (no result: Nrf2 ARE act, Rango complex inh, Rango dissoc inh)
C=CCN(C(C(=O)OC)C(C)C)S(=O)(=O)C=C (centres undefined)	none (no result: Nrf2 ARE act, Rango complex inh, Rango dissoc inh)
COc1ccc(OCC(O)CN2CCNCC2)cc1 (centres undefined)	Rango complex inh inconclusive
O=C(Nc1ccccc1)c1cccc(S(=O)(=O)NCc2ccco2)c1	A549 viability inconclusive, Nrf2 inh 16.4µM
O=C(Nc1ccn(Cc2c(F)c(F)cc(F)c2F)n1)c1ccc(COc2ccccc2Cl)cc1	Nrf2 inh 21µM
COc1cc(C#N)ccc1OCC(=O)Nc1ccc(C)c(S(=O)(=O)N2CCOCC2)c1	none
Cc1cccn2c(=O)c(C=O)c(N3CCN(c4ccc(F)cc4)CC3)nc12	Nrf2 inh 16µM
Cc1ccc(NC(=O)CSc2nnc(-c3cccnc3)s2)cc1	none
Cn1nc(-c2ccc(OCC(=O)Nc3cccc(C(F)(F)F)c3)cc2)c2ccccc2c1=O	A549 viability inconclusive, Nrf2 inh 26µM (no result: Rango complex inh, Rango dissoc inh)
O=C(O)c1sccc1Oc1ccc(NS(=O)(=O)c2ccccc2)cc1	none
O=c1c(-c2ccco2)[n+]([O-])c2ccccc2n1OCc1ccccc1	Nrf2 ARE act 3.2µM, Rango complex inh inconclusive, Rango dissoc inh inconclusive
COc1cccc(COC(=O)Cc2ccc(S(=O)(=O)N3CCOCC3)s2)c1OC	none
COc1ccc2c(C)c(CC(=O)N3CCN(C(=O)C4COc5ccccc5O4)CC3)c(=O)oc2c1C (centres undefined)	none
CCCCOc1ccc(C(=O)NNC(=O)c2cnccn2)cc1OC	Nrf2 inh 10.3µM
N#CC1=C(N)Oc2c(ccc3ccccc23)C1c1ccsc1 (centres undefined)	Nrf2 ARE act 8.91µM, A549 viability inconclusive, Rango complex inh inconclusive, Nrf2 inh inconclusive, Rango dissoc inh inconclusive
CC(=O)OCCCNc1cc(SCc2ccco2)c2nonc2c1[N+](=O)[O-]	Nrf2 ARE act inconclusive, A549 viability 16µM, Rango complex inh inconclusive
CC[n+]1c(/C=C(\C)OC)sc2ccccc21	none
COCCCNC(=O)[C@@H](Cc1ccccc1)NC(=O)CC[C@H]1O[C@@H](n2ccc(=O)[nH]c2=O)[C@H](O)[C@@H]1O	none (no result: A549 viability, Rango complex inh, Nrf2 inh, Rango dissoc inh)
CCOC(=O)CCNC(=O)N1CCCC(C(=O)c2cccc(OC(C)C)c2)C1 (centres undefined)	none
CCCn1c(CNc2ccccc2O)nc2ccccc21	Nrf2 ARE act 14µM
O=S1(=O)C=C(N2CCOCC2)c2ccccc21	Nrf2 ARE act 12.6µM
COC(=O)c1ccc(CNC(=O)COC(=O)/C=C/c2cccc(OC)c2)cc1	none (no result: A549 viability, Rango complex inh, Nrf2 inh, Rango dissoc inh)
COc1ccccc1NS(=O)(=O)c1cc(NC(=O)c2ccncc2)ccc1N1CCCC1	Nrf2 inh 21µM
COc1ccc(CCNC(=O)c2c(O)nc3ccccn3c2=O)cc1OC	none (no result: Rango complex inh, Rango dissoc inh)
CCOC(=O)c1csc(-c2sccc2Br)n1	Nrf2 ARE act 14µM, Nrf2 inh inconclusive
CCC(=O)N1CCc2cc(S(=O)(=O)CCC(=O)N3CCN(c4ccc(C(C)=O)cc4)CC3)ccc21	none
CCCCc1cc(=O)oc2c(CN(C)C)c(O)ccc12	Rango complex inh inconclusive, Rango dissoc inh inconclusive
COc1cc(/C=N\NC(=O)c2ccc(-c3ccccc3)cc2)cc(OC)c1O	none
